# The entries come from a sample that favours hits as a whole. No count for the full screen is at hand. A number with no mark means an inactive call.
# Tested on: T1, Caupolican (Caup) homeodomain DNA-binding domain
# T1 sequence: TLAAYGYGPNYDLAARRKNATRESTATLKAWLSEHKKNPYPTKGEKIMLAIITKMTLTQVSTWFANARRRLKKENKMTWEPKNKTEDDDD
# Test: PBM E-score (8-mer, recovered from the published 9-mer minima) (E-score (dimensionless, -0.5 to 0.5)); Drosophila protein; higher = stronger relative binding preference, active = 0.31 or more
# Method in brief: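 Caup's homeodomain DNA-binding domain (residues 214-303) was produced by in vitro transcription and translation and applied at 100 nM to custom-designed protein binding microarrays. Each value is an enrichment score giving relative binding preference for a short DNA word; higher means stronger. Published 9-mer scores were the minimum of their two constituent 8-mer scores, and the 8-mer values were recovered from those minima. A cutoff of 0.31 marks candidate binding sequences.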
row,Sequence,PBM E-score
1,GACATAGA,0.187
2,ACACGTCT,0.203
3,ACAAACAG,0.258
4,AAATACAT,0.338 (active)
5,ATATATAC,0.181
6,ACATGACT,0.374 (active)
7,GTATACTA,0.16
8,CCGCTTTA,-0.0283
9,AGATGACA,0.227
10,GGCAGCTA,-0.136
11,AAACATTA,0.233
12,ACAGTTTG,0.0438
13,AAATGTCG,0.144
14,ACCTACAA,0.171
15,AAGAACAA,0.259
16,ACATATAG,0.256
17,ACATATTA,0.33 (active)
18,CTCGTGTA,0.27
19,CGTATGTA,0.289
20,CTCTGTAC,0.137
21,CTATAACA,0.257
22,CCACAGAA,-0.00495
23,CTGTTGAC,0.137
24,CAACATAC,0.302

row,Sequence,PBM E-score
1,CATGTAAG,0.395 (active)
2,AGCACGTG,0.082
3,ACGTGTCT,0.244
4,AACCGGCG,-0.0557
5,ATTGCCAG,-0.0611
6,AATCTAGT,0.0691
7,ACATGAGT,0.305
8,GACAAGTA,0.355 (active)
9,AAGGCGCG,-0.205
10,ACATAAAG,0.215
11,ATTAACAG,0.146
12,CTTGTTAC,0.365 (active)
13,ACAACAAG,0.362 (active)
14,GAGATGCA,-0.024
15,GCTTGTCC,0.305
16,CATGTACC,0.416 (active)
17,ACATCAAT,0.316 (active)
18,AGTACATG,0.45 (active)
19,ATGTATGG,0.157
20,ATCATGCC,0.0227
21,GCTTACAA,0.22
22,AGCATGAC,0.0874
23,AGGTTATA,0.0929
24,GATTACTA,0.184

row,Sequence,PBM E-score
1,GTACAAAA,0.323 (active)
2,AAGATGTA,0.298
3,ACATACAG,0.247
4,CATGTCGC,0.363 (active)
5,TCTACACA,0.157
6,GTATCACA,0.198
7,CTTGAAGA,-0.0903
8,ACGCTGAG,-0.175
9,GATGTGCC,-0.0456
10,ATGCTGAC,0.119
11,ACACATGG,0.167
12,GTCAACAC,0.175
13,ACCAGCTG,-0.0781
14,AAAACACT,0.0862
15,GCAACGCC,-0.0458
16,CGTTGTTA,0.305
17,ATGCTCGC,-0.0878
18,AGTAGTAA,0.168
19,CTGTATCC,0.2
20,AAATACAA,0.327 (active)
21,CTCGTGAC,-0.0131
22,AGATGGTG,-0.0838
23,ATTGTACG,0.203
24,AACATACG,0.28

row,Sequence,PBM E-score
1,CACAAGGA,0.109
2,ATTTACAC,0.259
3,CTCATAAG,0.0492
4,AGGTTGTG,0.133
5,ATTGTCAC,0.224
6,ACACGAAG,0.174
7,AACAAAAT,0.209
8,AACAACCC,0.247
9,ACGTGTGA,0.155
10,ATTATCAG,0.0887
11,GACTAGGC,-0.0927
12,GTATGATA,0.242
13,AACAAGTG,0.334 (active)
14,AGGTGTAA,0.2
15,ACCTTGTG,0.0927
16,ACAACATG,0.441 (active)
17,GCTGGTAC,0.0272
18,CCTGGCAA,-0.121
19,GCCTGTAA,0.09
20,AATGTCTA,0.242
21,ATCATGTA,≥ 0.435 (active)
22,CTGCGTGA,-0.0361
23,GATACATA,0.321 (active)
24,CGCCCCCA,-0.285

row,Sequence,PBM E-score
1,CGGTCATA,-0.0654
2,TGTACAAA,0.384 (active)
3,ACATATAC,0.291
4,AGCCCGAG,-0.187
5,ACTTAATC,0.0653
6,CTTATTGA,0.0828
7,CATGTAAA,0.421 (active)
8,CGTTAAGC,-0.0697
9,ACACTCTA,0.0891
10,CATGTCAC,0.446 (active)
11,ACCATATG,0.145
12,GCAGCGAC,-0.118
13,CTATGCTC,0.0374
14,CATATTTA,0.178
15,CGCAGGTA,-0.0146
16,CGACCTCC,-0.138
17,ACCTGCAA,-0.023
18,ACCCCGAA,-0.106
19,TATTAACA,0.312 (active)
20,CCAAGATA,0.106
21,AATGTTAA,0.291
22,ACGTCAAT,-0.00307
23,TATGACAA,0.314 (active)
24,AATGTCTC,0.112

row,Sequence,PBM E-score
1,AATCATGA,0.164
2,ACAGCGAG,-0.0026
3,CTATCTGA,0.0431
4,CATTTCTA,0.102
5,AGATTAGG,0.00061
6,CCGGAAAG,-0.15
7,GCAAGCAA,-0.0127
8,ACCGCGTC,-0.0819
9,GGACTCCA,-0.13
10,TAGTTACA,0.311 (active)
11,AATGTACG,0.153
12,GGGTACAA,0.242
13,CGATTCAG,-0.0377
14,ATGTTAAC,0.377 (active)
15,GTCATCTA,0.0593
16,ATGCAGCC,0.00431
17,GTTCCCAA,-0.045
18,GCGATACA,0.217
19,AGAACAAG,0.329 (active)
20,TGACATAA,0.311 (active)
21,ACCAGGGC,-0.112
22,ACTTGACC,-0.0545
23,ATGTAAAG,0.317 (active)
24,ATCAAAGC,-0.0471

row,Sequence,PBM E-score
1,AGTACACT,0.181
2,GGTACAAA,0.256
3,ATCTCTGG,-0.00282
4,AAGCCCCA,-0.232
5,CATGTTTC,0.355 (active)
6,ATTAGGAA,0.0485
7,CCTTGCTA,0.0673
8,GACATGTC,0.437 (active)
9,GATGAACA,0.196
10,AACAAGCA,0.308
11,AACACGTA,0.316 (active)
12,ACTGATCC,0.062
13,CATTTCAA,0.154
14,CATGTGCA,0.119
15,CCCAGGCA,-0.162
16,ACGTACAC,0.333 (active)
17,TGTTAACA,0.371 (active)
18,ATGACAAG,≥ 0.378 (active)
19,AACACGAC,0.321 (active)
20,TTGTAAAA,0.275
21,GAATCGGA,-0.0551
22,CCCTGTAA,0.161
23,CGTATAGC,-0.0127
24,AGCTTCAC,-0.0515

row,Sequence,PBM E-score
1,ATCTTCTG,-0.0212
2,AAGTAATT,0.18
3,AGGTAACC,-0.0119
4,ACATCAAA,0.26
5,CGACCGGC,-0.141
6,AGTTGGAG,-0.129
7,ATTCCTTA,0.0011
8,ATGTACGG,0.211
9,ATTAGTAG,0.212
10,CAGAGCGG,-0.155
11,GTGTTAAC,0.259
12,GCTGCCGA,-0.282
13,TTGTTAAA,0.23
14,GCTGTAAA,0.128
15,AGACAACT,0.191
16,GTTGTATA,0.347 (active)
17,TAAGTACA,0.332 (active)
18,CCTCTACG,-0.0999
19,GATCTCGC,-0.112
20,GTCGCTTA,0.0465
21,CTGTCGAC,0.0515
22,GCGGTGCC,-0.251
23,ACAAGATC,0.258
24,CTCAGCGA,-0.115

row,Sequence,PBM E-score
1,GTGTCGTA,0.252
2,AGAAGAGG,-0.176
3,ACTACAAA,0.256
4,TACAACGA,0.267
5,ACCTGGAC,-0.0342
6,ACATAACA,0.332 (active)
7,AACCGATG,0.0188
8,GAAATGTC,0.114
9,CGAACACG,0.258
10,GACCGTTA,0.0165
11,TATACACA,0.289
12,AGGCCCTG,-0.09
13,GAACATGC,0.354 (active)
14,AAGATTGC,-0.00712
15,CATGACAA,0.283
16,AACACTAC,0.222
17,CGTCAACA,0.0802
18,ATGTCACG,0.367 (active)
19,ATGACAAA,0.248
20,GCCATGAC,-0.0484
21,CATGTTGC,0.279
22,TAACACGA,0.323 (active)
23,CATACATC,0.251
24,AACTAACA,≥ 0.339 (active)

row,Sequence,PBM E-score
1,CTTGTCCC,0.186
2,CAAGGACG,-0.0604
3,GTCAACAA,0.285
4,AACATGCT,0.376 (active)
5,GGGCGCAA,-0.179
6,CAGCCTGG,-0.164
7,ATGTACAA,0.453 (active)
8,CTAGTACA,0.337 (active)
9,CTTGGATC,0.0244
10,ATGTATCC,0.332 (active)
11,ATTGTTAA,0.21
12,CCATGCTA,0.102
13,GCGGGTAA,-0.02
14,ATGTATCA,0.321 (active)
15,ACTACAGG,0.199

# Reference: the supplement of paper PMC3724861
